Screens from PubChem BioAssay.
HT1080-NT tox: kills 2HG-producing HT-1080-NT fibrosarcoma cells; 1.6% of 360,000 active; AID 686970; HT-1080-NT fibrosarcoma viability, CellTiter-Glo ATP luminescence, 48 h; Potency, µM (highest dose often 46.1 µM), inactives show top-dose activity, negative = less viability, usual class: cytotoxic;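 further: NT is the 2HG producing partner of a matched IDH1 knockdown line; 0% = DMSO-treated cells and -100% = media-only wells without cells; nearly all actives have a fitted effect of over 55% in size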
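Read-out is CellTiter-Glo luminescence after 10 minutes at room temperature, following 48 hours' compound treatment of HT-1080-NT cells (750 cells/well, RPMI, 5% FBS, 37 degrees C).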
DT40 TDP1 no CPT: qHTS for Inhibitors of human tyrosyl-DNA phosphodiesterase 1 (TDP1): qHTS in cells in absence of CPT; DT40 Tdp1-/- hTDP1 cells, no CPT, ATP luminescence, 48 h; Potency, µM (top dose mostly 46.2 µM), without a hit: top-dose activity change, negative = growth inhibition, hits mostly inhibitors; 15% of 420,000 active; further: nearly all actives have a fitted effect of over 55% in size
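Growth kinetics read by CellTiter-Glo luminescence after ≥48 hr at 37 °C. Cells: DT40 Tdp1-/- stably carrying human TDP1, 400 per well, compound exposure in the absence of CPT (DMSO vehicle).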
HT1080 IDH1KD tx: kills HT-1080 cells with IDH1 knockdown | HT-1080 IDH1 knockdown viability, ATP luminescence, 48 h | Potency, µM (highest dose often 46.1 µM), without a hit: at the highest dose activity, negative = toxicity, actives largely listed as cytotoxic | 2% of 360,000 active;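 further: 0% = DMSO wells and -100% = cell-free medium wells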
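After a 2 h attachment period, IDH1KD HT-1080 cells took pin-transferred compound for 48 h at 37 °C; ATP-based luminescence after 10 min room-temperature reagent incubation reported viability.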
TDP1 cell CPT: DT40-hTDP1 cell growth loss with CPT; AID 686979; 12% of 420,000 active; Potency, µM (doses to about 46.2 µM), without a hit: top-dose activity change, negative = growth inhibition, hits mostly inhibitors; chicken DT40 Tdp1-/-;hTDP1 cells + 20 nM CPT, ATP luminescence, 48 h; further: nearly all actives have a fitted effect of over 55% in size
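Cell growth measured by CellTiter-Glo luminescence after a minimum 48 h, 37 C compound exposure with 20 nM CPT in Tdp1-knockout DT40 cells stably expressing hTDP1, seeded 400/well; qHTS titration format.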
KB-3-1 tox: KB-3-1 parental cell cytotoxicity | KB-3-1 viability, CellTiter-Glo ATP luminescence, 72 h | Potency, µM (series often up to 46.1 µM), actives largely listed as cytotoxic | 1.4% of 400,000 active; further: nearly all actives have a fitted effect of over 60% in size
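Parental KB-3-1 adenocarcinoma cells in phenol-red-free DMEM with 10% FBS were pin-treated with compounds at several concentrations, incubated 72 h at 37 °C, and viability read by CellTiter-Glo luminescence; concentration-effect curves were fitted after normalization.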
KB-V1 MDR tox: kills drug-selected multidrug resistant KB-V1 cells; 3.4% of 400,000 active; AID 1347076; Potency, µM (doses to about 46.1 µM), hits mostly cytotoxic; KB-V1 MDR cells viability, CellTiter-Glo, 72 h; further: nearly all actives have a fitted effect of over 60% in size
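Compound-treated KB-V1 multidrug-resistant cells, 72 h, 37 degrees C; viability by CellTiter-Glo. Fitted qHTS curves give the values.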
Numbers without * were called inactive; i = inactive; ? = inconclusive; nt = no result shown; [ ] = remark or other dose. A selection: hits, their analogues and other compounds. The true share with any hit is near 19%. The call rests on the fitted dose curve; in most records, active means well fitted curve in the direction sought with a large enough effect; inconclusive means small, poorly fitted or top-dose-only effect, or another doubt; inactive means no such curve, though single readings can be large; an effect the other way counts as inactive or inconclusive. Unless noted, on the % scale 0 is the no-effect control and ±100 the full control effect; potency means the concentration at half of the fitted maximal effect.

SMILES	HT1080-NT tox	DT40 TDP1 no CPT	HT1080 IDH1KD tx	TDP1 cell CPT	KB-3-1 tox	KB-V1 MDR tox
CC(=O)c1sc(NC(=O)COc2ccc(C(C)C)c(C)c2)nc1C	-25%	?	?	?	i	?
C#CC(C)(C)NC(=O)c1ccc(-c2ccccc2F)cc1	1%	?	-3%	?	i	i
Cc1ccc2nc(CSc3nnc(Nc4ccccc4F)s3)cc(=O)n2c1	?	16µM*	-26%	?	?	?
CC(C)C(=O)Nc1nc2c(ncn2C2CC(O)C(CO)O2)c(=O)[nH]1 (stereo not drawn)	18%	?	0%	-28%	i	i
COc1ccc(C2(CNC(=O)C(=O)Nc3ccccc3C)CCCC2)cc1OC	nt	18µM*	nt	23µM*	i	i
Cc1c(C(=O)NCc2ccc(F)cc2)sc2ncnc(NCC3CCCO3)c12 (stereo not drawn)	nt	-14%	nt	-13%[9.04 µM]	nt	nt
Cc1ccc(CNC(=O)CN2N=C(c3ccc(C)cc3)CCC2=O)cc1	nt	-18%	nt	-14%	nt	nt
Cc1ccc2c(C)cc[n+](CCCS(=O)(=O)[O-])c2c1	10%	-14%	13%	-5%	i	i
Cc1cccc(N(CC(=O)Nc2ccccc2-c2ccccc2)S(=O)(=O)c2ccccc2)c1C	-4%	23µM*	1%	?	?	21µM*
Cc1ccc(C(NC(=O)N2CCOCC2)=C(Cl)Cl)cc1F	?	16µM*	14µM*	6.5µM*	i	i
Cc1nc([N+](=O)[O-])cn1CC(O)c1ccc2c(c1)OCCO2 (stereo not drawn)	nt	3%	nt	-8%	i	i
Cc1nc2ccc(-c3nc4ccccc4[nH]3)cc2[nH]1	19%	?	23%	?	i	i
Cc1nc(-c2ccc(Cl)cc2)sc1CCNC(=O)C(=O)Nc1ccccc1C#N	nt	-26%	nt	-15%	i	?
CCN1C(=C2C(=O)c3ccccc3C2=O)C=Cc2ccccc21	8%	-20%	8%	-29%	?	1.8µM*
COc1ccc(-c2noc(C3CCCN(C(=O)c4c(F)cccc4F)C3)n2)cc1OC (stereo not drawn)	3%	?	3%	?	i	i
COc1cc(O)c(C(CCN2CCN(c3ccccc3)CC2)c2ccc(N(C)C)cc2)c(OC)c1 (stereo not drawn)	-11%	21µM*	-15%	13µM*	i	?
CC(O)CC(C(=O)NNc1ccccc1)C(=O)NNc1ccccc1 (stereo not drawn)	1.3µM*	-29%	2.3µM*	17%	?	i
CC(=O)SC1CC2=CC(=O)CCC2(C)C2CCC3(C)C(CCC34CCC(=O)O4)C12 (stereo not drawn)	3%	?	-23%	?	i	i
CC(=O)c1cccc(NC(=O)c2ccc3c(c2)c(C)c(C)n3Cc2ccc(Cl)cc2)c1	nt	9.2µM*	nt	15µM*	i	i
Cc1cccc(Cn2ccc(NC(=O)c3ccc4c(c3)OCO4)n2)c1	-4%	-27%	1%	8%	i	18µM*
CC(C)C[C@H](NC(=O)c1[nH]cnc1C(=O)N[C@@H](Cc1ccccc1)C(=O)OC(C)(C)C)C(=O)OC(C)(C)C	?	?	?	16µM*	?	i
CC(C)(C)OC(=O)N1CCC(NC(=O)c2nc[nH]c2C(=O)NCc2ccccc2)CC1	-4%	23µM*	-9%	?	i	i
NC(Cc1ccc(F)cc1)c1csc(Nc2cc(Oc3ccccc3)ncn2)n1 (stereo not drawn)	?	?	16µM*	?	?	?
COc1cccc(CNC(=O)c2cnc3c(-c4ccc(F)cc4)c(C)nn3c2C)c1	nt	-14%	nt	-1%	i	i
CC1=C(C(=O)Nc2cccc(C(=O)NC(C)c3ccccc3)c2)SCCO1 (stereo not drawn)	-8%	16µM*	-11%	?	i	i
CCN1CCN(c2cc(=O)n(Cc3ccc(F)cc3)c(=O)[nH]2)CC1	2%	2%	5%	1%	i	i
